Among the data in the antibiotic and cytotoxicity screens of Wong et al. (2023) are cytotoxicity call values, retold here.

The whole screen tested about 39,000 compounds, of which about 3,300 (8.5%) were called active. Shown is part of a subset that was picked to be rich in actives.

The subject of this test is HepG2. As to the kind of experiment: cytotoxicity call (relative viability < 0.9). The settings on record: 10 µM.
With `Cc1noc(C)c1NC(=O)Nc1cccc2c1O[C@@H](CN(C)S(=O)(=O)c1ccccc1)[C@H](C)CN([C@H](C)CO)C2=O`, the cytotoxicity call is “inactive”. The result for `C[C@@H]1CN([C@H](C)CO)C(=O)c2cccc(NC(=O)CCCCCC(=O)Nc3ccccc3N)c2O[C@@H]1CN(C)CC1CCCCC1` reads “inactive”; that for `C[C@@H]1CCCCO[C@@H](CN(C)C(=O)Nc2ccc(F)cc2)[C@@H](C)CN([C@H](C)CO)C(=O)c2cc(NC(=O)c3ccncc3)ccc2O1`, “inactive”; that for `C[C@H]1CN([C@@H](C)CO)C(=O)c2cc(NS(=O)(=O)c3cn(C)cn3)ccc2O[C@H]1CN(C)S(=O)(=O)c1cn(C)cn1`, “inactive”. With `COCC(=O)N1C[C@@H](C)[C@H](OC)CN(C)C(=O)c2cc(NC(=O)c3ccc(F)cc3)ccc2OC[C@H]1C`, the cytotoxicity call was “inactive”.

Consider `C[C@H]1CN([C@@H](C)CO)C(=O)c2cccc(NC(=O)Nc3ccc4c(c3)OCO4)c2O[C@H]1CN(C)Cc1ccc(C(F)(F)F)cc1`, for which the cytotoxicity call is “inactive”.

In the case of `COc1ccc(NC(=O)Nc2ccc3c(c2)C(=O)N([C@@H](C)CO)C[C@@H](C)[C@H](CN(C)Cc2ccc(C(F)(F)F)cc2)OCCCC[C@@H](C)O3)cc1`, the cytotoxicity call was “active”. For the compound `CN(C)C1CN(S(=O)(=O)CCC2CC2)C1`, the cytotoxicity call was “inactive”. On to `CC(C)NC(=O)Nc1ccc2c(c1)C(=O)N(C)[C@H]1CC[C@H](CC(=O)NCc3ccc(F)cc3)O[C@@H]1CO2`, for which the cytotoxicity call was “inactive”. The result for `COc1ccc(S(=O)(=O)N(C)C[C@@H]2Oc3c(NC(=O)c4ccncc4)cccc3C(=O)N([C@@H](C)CO)C[C@@H]2C)cc1` reads “inactive”; that for `COc1ccc(CN(C)C[C@@H]2Oc3c(NC(=O)c4ccc(-c5nccs5)cc4)cccc3C(=O)N([C@H](C)CO)C[C@@H]2C)cc1`, “inactive”. To `COc1ccccc1O[C@@H](C)C(=O)NN` belongs “inactive”; to `Cc1noc(C)c1S(=O)(=O)N(C)C[C@@H]1OCCCC[C@H](C)Oc2ccc(NC(=O)Nc3ccccc3)cc2C(=O)N([C@H](C)CO)C[C@H]1C`, “active”; to `C[C@@H]1CN([C@@H](C)CO)C(=O)c2cccc(NC(=O)Nc3ccc(C(F)(F)F)cc3)c2O[C@H]1CN(C)Cc1ccc(C(F)(F)F)cc1`, “active”. Regarding `C[C@H]1CN([C@@H](C)CO)C(=O)Cc2cc(NC(=O)Cc3ccccc3)ccc2O[C@@H]1CN(C)S(C)(=O)=O`, the cytotoxicity call was “inactive”.

Regarding `C[C@@H]1CN([C@@H](C)CO)C(=O)c2cc(NC(=O)Cc3cn(C)c4ccccc34)ccc2O[C@H]1CN(C)Cc1ccc(Cl)c(Cl)c1`, the cytotoxicity call is “active”. For the compound `C[C@@H]1CCCCO[C@H](CN(C)C(=O)Nc2ccc(C(F)(F)F)cc2)[C@@H](C)CN([C@@H](C)CO)C(=O)c2cc(NC(=O)c3ccccc3)ccc2O1`, the cytotoxicity call was “inactive”.

As to `COc1ccc(NC(=O)Nc2ccc3c(c2)C(=O)N([C@H](C)CO)C[C@H](C)[C@H](CN(C)Cc2ccncc2)OCCCC[C@H](C)O3)cc1`, the cytotoxicity call was “inactive”. On to `C=CCOC(=O)[C@H]1[C@@H]2C(=O)O[C@@H](c3ccccc3)[C@@H](c3ccccc3)N2[C@@H](c2ccc(OCCOC(=O)[C@H]3C[C@H]4C(=O)N[C@@H](Cc5ccccc5)C(=O)N4[C@H]3c3ccc(O)cc3)cc2)[C@]12C(=O)Nc1ccccc12`, for which the cytotoxicity call was “inactive”. For the compound `Cc1ccc(S(=O)(=O)Nc2ccc3c(c2)C(=O)N([C@H](C)CO)C[C@H](C)[C@H](CN(C)C(=O)Nc2ccc(F)cc2)OCCCC[C@@H](C)O3)cc1`, the cytotoxicity call was “inactive”. In the case of `O=C(C[C@@H]1C[C@@H]2c3cc(NC(=O)C4CCOCC4)ccc3O[C@@H]2[C@@H](CO)O1)NCc1cc(F)ccc1F`, the cytotoxicity call was “inactive”. On to `C[C@@H]1CCCCO[C@@H](CN(C)C(=O)Nc2ccc(F)cc2)[C@H](C)CN([C@H](C)CO)C(=O)c2cc(NC(=O)Nc3ccc(F)cc3)ccc2O1`, for which the cytotoxicity call was “inactive”. As for `C[C@H]1CN([C@@H](C)CO)C(=O)c2cccc(NC(=O)C3CCCCC3)c2O[C@H]1CN(C)Cc1ccc(Oc2ccccc2)cc1`, the cytotoxicity call was “inactive”. For the compound `C[C@@H]1CN([C@@H](C)CO)C(=O)c2cc(NC(=O)Nc3ccccc3)ccc2O[C@@H](C)CCCCO[C@@H]1CN(C)S(=O)(=O)c1ccc(Cl)cc1`, the cytotoxicity call was “inactive”. Regarding `CN(C)CC(=O)N[C@H]1CC[C@H](CC(=O)NCCN2CCCCC2)O[C@H]1CO`, the cytotoxicity call was “inactive”. Consider `CN(C)CCC(c1ccc(Cl)cc1)c1ccccn1.O=C(O)C=CC(=O)O` (stereo not drawn), for which the cytotoxicity call was “active”. For the compound `C[C@@H]1CCCCO[C@@H](CN(C)S(=O)(=O)c2ccc(Cl)cc2)[C@H](C)CN([C@H](C)CO)C(=O)c2cc(NS(=O)(=O)c3ccc(F)cc3)ccc2O1`, the cytotoxicity call was “inactive”. To `C[C@@H]1CCCCO[C@H](CN(C)S(C)(=O)=O)[C@@H](C)CN([C@H](C)CO)C(=O)c2cc(NC(=O)Nc3ccc(C(F)(F)F)cc3)ccc2O1` belongs “inactive”.

With `O=C(C[C@H]1C=C[C@@H](NC(=O)c2cccc(F)c2)[C@@H](CO)O1)NCCN1CCCC1`, the cytotoxicity call is “inactive”.

Turning to `C[C@@H]1CCCCO[C@H](CN(C)C(=O)Nc2cccc3ccccc23)[C@@H](C)CN([C@@H](C)CO)C(=O)c2cc(NS(C)(=O)=O)ccc2O1`, the cytotoxicity call was “inactive”. Consider `C[C@H]1[C@H]([Si](C)(C)F)[C@@H](CCn2cc([C@H](O)c3ccccc3)nn2)O[C@]12C(=O)N(c1ccccc1)c1ccccc12`, for which the cytotoxicity call was “inactive”. To `CO[C@H]1O[C@H](CO)[C@@H](OC(=O)Nc2cccc(F)c2)[C@H](OC(=O)Nc2ccccc2-c2ccccc2)[C@@H]1OC(=O)Nc1ccccc1-c1ccccc1` belongs “inactive”.

In the case of `C[C@@H]1CN([C@@H](C)CO)C(=O)Cc2cc(NC(=O)CCN3CCOCC3)ccc2O[C@H]1CN(C)C(=O)Nc1ccccc1`, the cytotoxicity call was “inactive”. To `O=C(C[C@H]1C[C@H]2c3cc(NC(=O)c4ccc5c(c4)OCO5)ccc3O[C@H]2[C@H](CO)O1)NCc1cccnc1` belongs “inactive”; to `C[C@@H]1CN([C@@H](C)CO)S(=O)(=O)c2ccc(C#Cc3ccc(F)cc3)cc2O[C@H]1CN(C)S(C)(=O)=O`, “inactive”. To `COc1ccc(CCNC(=O)[C@@H]2c3ccccc3C(=O)N(CC34CC5CC(CC(C5)C3)C4)[C@H]2c2ccc(CO)cc2)cc1` belongs “inactive”; to `C[C@@H]1CN([C@H](C)CO)C(=O)Cc2cc(NS(C)(=O)=O)ccc2O[C@@H]1CN(C)C(=O)Nc1ccc2c(c1)OCO2`, “inactive”.

As for `CC(C)CC#Cc1ccc2c(c1)O[C@@H](CN(C)S(=O)(=O)c1ccc(F)cc1)[C@@H](C)CN([C@H](C)CO)S2(=O)=O`, the cytotoxicity call is “inactive”. Regarding `C[C@@H]1CN([C@H](C)CO)C(=O)c2cc(NC(=O)C3CC3)ccc2O[C@@H]1CN(C)S(=O)(=O)c1cn(C)cn1`, the cytotoxicity call is “inactive”.

For the compound `CNC[C@@H]1Oc2ccc(NC(=O)CCN3CCOCC3)cc2CC(=O)N([C@H](C)CO)C[C@H]1C`, the cytotoxicity call is “inactive”.

Turning to `C[C@@H]1CCCCO[C@H](CN(C)S(=O)(=O)c2ccc(Cl)cc2)[C@@H](C)CN([C@@H](C)CO)C(=O)c2cc(NC(=O)Nc3ccc4c(c3)OCO4)ccc2O1`, the cytotoxicity call is “inactive”. The result for `Cc1noc(C)c1NC(=O)N(C)C[C@H]1OCCCC[C@@H](C)Oc2ccc(NC(=O)Nc3ccc(C(F)(F)F)cc3)cc2C(=O)N([C@H](C)CO)C[C@@H]1C` reads “inactive”; that for `C[C@H](CO)N1C[C@H](C)[C@H](CN(C)CC2CC2)OCCCC[C@H](C)Oc2ccc(NC(=O)Nc3ccc(C(F)(F)F)cc3)cc2C1=O`, “active”; that for `C[C@H](CO)N1C[C@H](C)[C@H](CN(C)C(=O)Nc2ccc(F)cc2)Oc2ncc(-c3cccc(C(F)(F)F)c3)cc2C1=O`, “inactive”. In the case of `Cc1noc(C)c1S(=O)(=O)Nc1cccc2c1O[C@@H](CN(C)CC1CC1)[C@@H](C)CN([C@H](C)CO)C2=O`, the cytotoxicity call is “inactive”. `OCC1CCNCC1`: the cytotoxicity call is “inactive”.

Turning to `C[C@@H]1CCCCO[C@@H](CN(C)C(=O)Nc2ccc(F)cc2)[C@@H](C)CN([C@H](C)CO)C(=O)c2cc(NS(=O)(=O)c3ccc(Cl)cc3)ccc2O1`, the cytotoxicity call was “inactive”. In the case of `C[C@@H]1CN([C@H](C)CO)C(=O)c2cccc(NC(=O)Nc3ccc(C(F)(F)F)cc3)c2O[C@@H]1CN(C)S(=O)(=O)c1ccc(Cl)cc1`, the cytotoxicity call is “inactive”.

For `Cc1nc(-c2ccc(Cl)cc2)c(-c2ccccc2)s1`, the cytotoxicity call is “active”. With `CC(C)NC(=O)Nc1ccc2c(c1)C(=O)N([C@@H](C)CO)C[C@@H](C)[C@@H](CN(C)C(=O)Nc1ccc(F)cc1)OCCCC[C@@H](C)O2`, the cytotoxicity call is “inactive”. The result for `C[C@@H]1CN([C@@H](C)CO)C(=O)c2cc(NC(=O)Nc3ccc(C(F)(F)F)cc3)ccc2O[C@@H](C)CCCCO[C@@H]1CN(C)CC1CCCCC1` reads “active”; that for `COc1cc2c(cc1OC)CN(CCc1ccc(NC(=O)c3cc(OC)c(OC)cc3NC(=O)c3cnc4ccccc4c3)cc1)CC2`, “active”.

Take `COc1ccc(NC(=O)Nc2ccc3c(c2)CC(=O)N([C@@H](C)CO)C[C@H](C)[C@@H](CN(C)Cc2ccc(C(F)(F)F)cc2)O3)cc1`: the cytotoxicity call was “inactive”.

As to `C[C@@H]1CN([C@H](C)CO)C(=O)c2cc(NC(=O)Nc3cccc4ccccc34)ccc2O[C@H]1CN(C)C(=O)Nc1ccc(F)cc1`, the cytotoxicity call is “inactive”.

As for `O/N=C/c1ccc2ccccc2c1`, the cytotoxicity call is “inactive”. As to `NC(C(=O)O)C(O)c1ccc(O)c(O)c1` (stereo not drawn), the cytotoxicity call was “active”. `Cc1ccc(S(=O)(=O)Nc2ccc3c(c2)CC(=O)N([C@H](C)CO)C[C@H](C)[C@H](CN(C)Cc2ccc(Cl)c(Cl)c2)O3)cc1`: the cytotoxicity call is “active”. For the compound `COc1ccc(S(=O)(=O)N(C)C[C@H]2Oc3ccc(NS(=O)(=O)c4ccccc4)cc3C(=O)N([C@@H](C)CO)C[C@H]2C)cc1`, the cytotoxicity call is “inactive”.
